According to PubChem BioAssay (NCATS):
Records with an inconclusive call do not appear. The source made the active and inactive calls. The call rests on the fitted dose curve; in most records, active means well fitted inhibition curve with a large enough effect; inconclusive means small, poorly fitted or top-dose-only effect; inactive means flat fitted curve, though single readings scatter.

How the values were obtained:
Assay in all cases: qHTS profiling for inhibitors of Plasmodium falciparum proliferation (AID 504749); further: nearly all actives have a fitted effect of over 60% in size
Conditions in all cases: P. falciparum in erythrocytes, SYBR Green DNA, 72 h; series mostly up to 28.7 µM
[1] = tested on: CP194
Method in brief: (§1)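 SYBR Green fluorescence (ex 485 nm, em 535 nm) reports parasite DNA after 72 h compound exposure of infected red cells at 0.3% parasitemia, 2.5% hematocrit; signal normalized to 0.29 uM artemisinin and vehicle wells.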

[2] = tested on: CP201
Method in brief: as §1

[3] = tested on: CP203
Method in brief: as §1

[4] = tested on: CP211
Method in brief: as §1

[5] = tested on: CP215
Method in brief: as §1

[6] = tested on: CP217
Method in brief: as §1

[7] = tested on: CP237
Method in brief: as §1

[8] = tested on: CP238
Method in brief: as §1

[9] = tested on: CP250
Method in brief: as §1

[10] = tested on: CP252
Method in brief: as §1

[11] = tested on: CP256
Method in brief: as §1

[12] = tested on: CP260
Method in brief: as §1

[13] = tested on: CP262
Method in brief: as §1

[14] = tested on: CP265
Method in brief: as §1

[15] = tested on: CP268
Method in brief: as §1

[16] = tested on: CP269
Method in brief: as §1

[17] = tested on: CP286
Method in brief: as §1

[18] = tested on: CP291
Method in brief: as §1

[19] = tested on: CP266
Method in brief: as §1

[20] = tested on: CP247
Method in brief: as §1

Measured: Potency

COP(=S)(OC)SCN1C(=O)c2ccccc2C1=O
not listed: [19] | [20]
inactive: all other assays above

COc1ccc2c(c1OC)C(=O)O[C@H]2[C@@H]1c2cc3c(cc2CCN1C)OCO3
inactive: [1] | [2] | [3] | [4] | [5] | [13] | [19] | [15] | [16] | [18]

Cc1nnc2n1-c1ccc(Cl)cc1C(c1ccccc1)=NC2
not listed: [11]
inactive: all other assays above

CCCCCCC(=O)CCCCCC/C=C/C[C@@H](O)[C@H](O)[C@@](N)(CO)C(=O)O
not listed: [9]
inactive: all other assays above

O=C(Nc1ccc(Br)cc1)c1cc(Br)cc(Br)c1O
not listed: [3] | [13]
inactive: all other assays above

COc1c2c(cc3c1OCO3)CCN(C)C2
not listed: [4]
inactive: all other assays above

CNC(C)(C)Cc1ccccc1
not listed: [7]
inactive: all other assays above
